ATXN2 expr inh = Primary qHTS for Inhibitors of ATXN expression | HEK-293 ATXN2-luciferase reporter, luminescence, 24 h | AID 1745845, 2022 | Potency, µM (top dose mostly 57 µM), without a hit: at the highest dose activity change, negative = inhibition, most hits filed as inhibitors | 360,000 tested, 0.72% active; further: on the % scale 0 is the no-effect control and ±100 the full control effect; nearly all actives have a fitted effect of over 55% in size
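qHTS (up to 57 uM final) was run with 24 h compound exposure of reporter cells at 37 °C. Each well was multiplexed: SteadyGlo luminescence measured ATXN2-luciferase expression after a fluorogenic Gly-Phe-AFC viability readout (25 uM final).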
RORg inh = qHTS for inhibitors of ROR gamma transcriptional activity | Potency, µM (highest dose often 53.6 µM), for the others: at the top dose activity change, negative = inhibition, hits mostly inhibitors | AID 2551, 2010 | 310,000 tested, 5.4% active | Drosophila S2 Gal4-RORgamma UAS-luciferase reporter, 20 h | Nuclear receptor ROR-gamma (Mus musculus), P51450; further: on the % scale 0 is the no-effect control and ±100 the full control effect; nearly all actives have a fitted effect of over 60% in size
Target sequence (P51450 whole entry, looked up, the tested form may be a part): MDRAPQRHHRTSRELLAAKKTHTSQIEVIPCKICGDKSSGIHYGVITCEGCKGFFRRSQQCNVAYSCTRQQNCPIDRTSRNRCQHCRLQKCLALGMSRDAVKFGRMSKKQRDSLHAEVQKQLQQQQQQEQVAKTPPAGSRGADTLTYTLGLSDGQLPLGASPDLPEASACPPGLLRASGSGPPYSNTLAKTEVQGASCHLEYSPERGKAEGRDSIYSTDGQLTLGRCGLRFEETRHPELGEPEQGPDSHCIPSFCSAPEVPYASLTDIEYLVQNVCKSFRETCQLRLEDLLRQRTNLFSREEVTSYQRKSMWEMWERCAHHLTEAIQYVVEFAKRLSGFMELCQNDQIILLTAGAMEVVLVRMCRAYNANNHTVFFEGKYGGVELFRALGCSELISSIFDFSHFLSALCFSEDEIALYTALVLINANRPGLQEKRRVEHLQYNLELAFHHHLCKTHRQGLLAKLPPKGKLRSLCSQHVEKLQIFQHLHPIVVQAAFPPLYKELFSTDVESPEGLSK
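Stable Schneider cell line, Gal4 DNA-binding domain fused to ROR gamma, UAS-luciferase. Cmpd 1 hr RT → CuSO4 700 uM final → 20 hr RT → luciferase reagent 10 min → luminescence.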
TGFb inhibitor = qHTS for Inhibitors of TGF-b; HepG2 CAGA-GFP TGF-b/SMAD3 reporter, GFP fluorescence, 18 h; TGF-beta stimulated, 500 pg/mL final; 410,000 tested, 1.2% active; Potency, µM (series often up to 46.1 µM), inactives show top-dose activity, negative = inhibition, hits mostly inhibitors; further: on the % scale 0 is the no-effect control and ±100 the full control effect; nearly all actives have a fitted effect of over 65% in size
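Per well, imaged GFP fluorescence of HEPG2 CAGA-GFP cells gives the signal; cells get compound, then TGF-beta (500 pg/mL final), 18 h at 37 degrees C; %Activity versus -TGF-beta and +DMSO controls.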
ATXN viability = Viability Counterscreen for Primary qHTS for Inhibitors of ATXN expression; S2 cells (HEK-293 line with an ATXN2-luciferase reporter) viability, CellTiter-Fluor protease fluorescence, 24 h; Potency, µM (titrated, usually from 56.7 µM), usual class: cytotoxic; 400,000 tested, 0.49% active; AID 651635, 2014; further: nearly all actives have a fitted effect of over 40% in size
HepG2 tox = qHTS for Inhibitors of TGF-b: Cytotox Counterscreen. HepG2 CAGA-GFP viability, ATP luminescence, 18 h. Potency, µM (doses to about 46.1 µM), for inactives: top-dose activity change, negative = cytotoxicity, usual class: cytotoxic. 410,000 tested, 0.76% active. AID 588856, 2011
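CellTiter-Glo luminescence gave cytotoxicity after 18 hours at 37 degrees C. The cells were HepG2 CAGA-GFP in 1% FBS DMEM, stimulated with 500 pg/mL TGF-beta after compound addition. %Activity was normalised to no-cell wells (complete cell-killing) and DMSO (no toxicity), and curves were fitted and classified.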
Gal4-VP16 FLuc = VP16 counterscreen qHTS for inhibitors of ROR gamma transcriptional activity; Drosophila S2 Gal4-VP16 UAS-luciferase, luminescence, 20 h; Potency, µM (doses to about 53.6 µM), without a hit: at the highest dose activity, negative = inhibition, most hits filed as inhibitors; 310,000 tested, 3.5% active;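 further: Gal4-VP16 expression switched on by copper sulfate through the metallothionein promoter; on the % scale 0 is the no-effect control and ±100 the full control effect; nearly all actives have a fitted effect of over 50% in size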
Active calls of the source: *; i = inactive; ? = inconclusive; . = not tested or not shown; ! = a repeat was not active; [ ] = dose if it differs, or a comment. A selection: hits, their analogues and other compounds. The true share with any hit is near 6.1%. The call rests on the fitted dose curve; in most records, active means well fitted curve in the direction sought with a large enough effect; inconclusive means small, poorly fitted or top-dose-only effect, or another doubt; inactive means no such curve, though single readings can be large; an effect the other way counts as inactive or inconclusive. Potency means the concentration at half of the fitted maximal effect.

SMILES | ATXN2 expr inh | RORg inh | TGFb inhibitor | ATXN viability | HepG2 tox | Gal4-VP16 FLuc
O=C1c2cccc3cc([N+](=O)[O-])cc(c23)C(=O)N1/N=C/c1ccc(O)cc1O | -31.8% | -24.0% | -5.0% | i | 1.3% | ?
Cc1ccc(Nc2nc(N)nc(CN3CCN(Cc4ccc5c(c4)OCO5)CC3)n2)cc1C | -27.1% | ? | -23.4% | i | -13.5% | 1.1%
COc1ccc(/C=C2/C(=O)N(c3nc4ccccc4s3)N=C2CSc2ccc(Cl)cc2)cc1 | 4.4% | 14.1µM* | ? | i | -23.9% | 12.6µM*
S=C(NCc1ccc2c(c1)OCO2)NC1CC1 | -24.7% | 12.6µM* | -4.0% | ? | 0.0% | ?
O=C(N/N=C\c1c(O)ccc2ccccc12)c1ccc(S(=O)(=O)N2CCCCC2)cc1 | 0.532µM* | 2.51µM* | 0.0% | . | 19.1% | 3.98µM*
CCOc1ccc(-c2nc(=S)[nH][nH]2)cc1 | 40.0% | 5.01µM* | 19.3% | i | 2.9% | 22.4µM*
CCOc1ccccc1Nc1sc(C(=O)c2ccccc2)c(N)c1C(=O)Nc1ccc(F)cc1 | 0.1% | . | 14.1µM* | i | -33.4% | .
C=C(CCC(=O)c1ccccc1)C(=O)c1ccccc1 | ? | 12.6µM* | -33.4% | ? | 10µM* | 11.2µM*
CC(=O)OC1C(N2CCCCC2)c2c(ccc(/C=C/C(=O)N3CCCCC3)c2O)OC1(C)C (stereo not given) | 3.6% | ? | -6.7% | i | 0.6% | 1.26µM*
COC(=O)C/C=C\[C@@H](C)[C@@H](/C=N\OCC[C@H]1C=C[C@H](OC(C)=O)[C@@H](COC(C)=O)O1)NS(=O)(=O)c1ccc(C)cc1 | . | 1.1%[10 µM] | . | . | . | -5.5%[10 µM]
C=CCNC(=S)N/N=C/c1ccccc1OCCOc1ccccc1 | -7.6% | 2.51µM* | -6.1% | i | -15.3% | 5.01µM*
CN(C)C(=O)CCc1ccc2c3c([nH]c2c1)[C@]1(C)[C@@H](C(=O)N2CCOCC2)C[C@H](CC(=O)NCC24CC5CC(CC(C5)C2)C4)C(=O)N1CC3 | 8.5% | . | 21.3% | i | -5.2% | .
FC(F)(F)c1ccc(-c2nc(=S)[nH][nH]2)cc1 | 17.2% | 2.51µM* | -11.1% | i | -23.5% | -13.2%
O=C(NCCC1=CCCCC1)c1ccc2c(c1)N(Cc1ccccc1F)C(=O)c1ccccc1S2=O (stereo not given) | 11.2% | . | 0.0% | i | 4.8% | .
Cc1[nH]n(-c2ccccc2)c(=O)c1C=Nc1cccc2cccnc12 | ? | 0.631µM* | ? | i | -28.7% | 0.631µM*
Cc1cccc(NC(=O)CSc2nc(=O)n(Cc3cccnc3)c3c2CCC3)c1C | 4.6% | . | -5.2% | i | -8.1% | .
O=C(NC(NCc1ccccn1)(C(F)(F)F)C(F)(F)F)c1ccco1 | 8.1% | 10µM* | 0.6% | i | -4.3% | -14.7%
COc1cccc(C(=O)Nc2ccc(C)cc2)c1 | 4.4% | ? | -6.1% | i | -29.3% | ?
COc1ccc(NC(=O)c2ccc3c(=O)n(Cc4ccco4)c(=S)[nH]c3c2)c(OC)c1 | ? | ? | 0.1% | i | -20.9% | -0.8%
COc1ccc(Br)c(C(=O)Nc2cc3c(cc2N2CCOCC2)n(C)c(=O)n3C)c1 | -0.2% | . | -5.0% | i | -5.4% | .
COc1ccc(C)cc1NS(=O)(=O)c1ccc(-c2cnc(C3CC3)o2)cc1 | 0.0% | 34.4% | 3.55µM* | ? | -2.1% | 17.8µM*
O=C(NC(=S)NCc1ccco1)c1ccc([N+](=O)[O-])cc1 | 6.9% | . | -10.4% | i | -20.3% | .
CC(=O)OCC(=O)Nc1ccc(Br)c(C)c1 | -2.2% | 17.3% | 15.8µM* | i | -41.7% | ?
Cc1cc(OCCCSc2nc(-c3ccc(C(C)(C)C)cc3)nc3cc(=O)[nH]n23)ccc1Cl | . | . | ? | . | -29.5% | .
C[C@@H](O)[C@H](N)C(=O)O | 4.1%[25.6 µM] | . | . | i | . | .
SMILES | ATXN2 expr inh | RORg inh | TGFb inhibitor | ATXN viability | HepG2 tox | Gal4-VP16 FLuc
Cc1cc2ncn(CC(C)C)c2cc1C | -5.1% | 7.94µM* | 0.9% | i | -13.7% | ?
Nc1c(Br)cc(/C=C2\C=Cc3ccccc32)cc1Br | . | . | -27.9% | . | -35.7% | .
COCCCn1c(=N)c(C(=O)NC2CCCCC2)cc2c(=O)n3cc(C)ccc3nc21 | -1.1% | . | -0.5% | . | 6.3% | .
CCOc1ccc(OCCNC(=O)c2cc(C3CC3)nc3c2cnn3C(C)C)cc1 | -27.8% | . | 12.6µM* | i | -34.4% | .
CCN1C(=O)/C(=C\N(C(C)=O)c2ccccc2)OC1=S | 8.0% | 7.94µM* | -12.1% | i | -32.9% | 10µM*
O=C(NCc1ccco1)c1cccn2c(=O)c3cc4ccccc4cc3nc12 | . | ? | . | . | . | 11.2µM*
CCn1c2ccccc2c2nnc(SCC(=O)c3ccccc3)nc21 | -2.6% | 12.6µM* | -1.7% | i | 1.7% | 4.4%
CCCC[C@@H]1CCCO[C@@](C(=O)NCCN2CCOCC2)(C(F)(F)F)C1 | . | 17.4% | ? | . | -22.0% | -19.3%
Cc1c(C(=O)N(C)C)sc2c1c(=O)n(-c1ccc(Cl)c(Cl)c1)c(=O)n2CC(=O)Nc1ccc(Br)cc1F | . | . | -9.8% | . | 4.2% | .
CC(C)COc1ccc(-c2nn(-c3ccccc3)cc2C(=O)Nc2nccs2)cc1 | 4.3% | 2.51µM* | ? | i | -13.1% | 4.47µM*
C[C@@H](CN1CC(=O)NC(=O)C1)N1CC(=O)NC(=O)C1 | ? | . | . | i | . | .
